According to the supplement of paper PMC11417369:
± gives the standard deviation of the averaged measurements. Over roughly 25,000 sequences, “ln(normalized median fluorescence intensity)” has its median near 7.9; the highest 2% begin near 11. Only a selection was taken, and the highest values are over-represented in it overall.

The sequences below were run on PfAP2-I AP2 domain 3 (GST-tagged) (assay: gcPBM binding intensity (ln(normalized median fluorescence intensity)); higher = stronger DNA binding).
Procedure, shortened: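 GST-fused DNA-binding domains of P. falciparum, expressed in E. coli, were applied at about 25 μg on average for 1 h to an Agilent 4 × 180k array of primer-extended double-stranded 36-bp intergenic genomic probes and negative controls. Binding intensity is the highest Masliner-normalised natural-log median intensity across replicate spots of either probe orientation, measured with Alexa488 anti-GST antibody and a 488 nm scan.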

| Sequence | gcPBM binding intensity (ln) |
| --- | --- |
| TATTCGTGCAATAATAGTACACTTATAAATTATTCA [XGTACX_site8993] | 11.2 ± 0.66 |
| TAAAATAATATTTATGTGCACATATAATTATTAATT | 10.395 ± 0.007 |
| TATCATTTATATATGTGTACTTATTTATTTATTTAT [XGTACX_site7961] | 7.96 ± 0.28 |
| AGTGCATACATGAATTGTACTTTAAAATAAATTCTA [XGTACX_site8156] | 9.7 ± 0.52 |
| GTATATATTAAAAAAAAAAAAAAAAAATTAAAATTA [CACACA_negctrl_site572] | 7.14 ± 0.33 |
| TGCATAAATTTATGCACACATAAAAAAAAAAAAAAA [CACACA_site2923] | 10 ± 0.64 |
| TTTGTTCTTTTTGAAGTGCACTGAAATATAACAAAA | 11.3 ± 0.16 |
| ATATATTAAAAGGATTAGGAAAAAATATGATTTATC [TGCATGCA_negctrl_site405] | 7.55 ± 0.78 |
| TCAGATCCATAGAAGGTGCAAATAACAAAAATACAA [GTGCAC_site9610] | 11 ± 0.43 |
| ATAACAAAAATCCTTGTGCACTATTTTAATAGAGTC | 11.4 ± 0.12 |
| TATAAAAAAAAAAAATATATATATATATAAATATAA [TGCATGCA_negctrl_site367] | 7.28 ± 0.37 |
| TTTATACAAACAACTTTATATTAATGTTTAACGGAG [GTGCAC_negctrl_site396] | 7.6 ± 0.42 |
| TATCTTTTTACAATAGTGCATATGTTATCATTAATA [GTGCAC_site9489] | 9.54 ± 0.18 |
| ACATTTACAAGGAAAGTGCATATAAGAAAAATAAAA [GTGCAC_site9587] | 10.2 ± 0.11 |
| TATATATAAATATATGTGCACTTTTTATATTTATAT | 11 ± 0.13 |
| TTTGTGTATATAACAGTGCAATATTATAAATATAAA [GTGCAC_site9750] | 10.5 ± 0.51 |
| ACAAAAATAAGCAAATGTACATATGTATAATATATT [XGTACX_site2492] | 7.77 ± 0.58 |
| AGTACATTTTTGTGTGTGCACTAATATTATATACTT [GTGCAC_site9568] | 11.3 ± 0.62 |
| TTTTTTATTTAAAGTAGTACTTTTTAGAAAACAAAA [XGTACX_site6759] | 7.68 ± 0.29 |
| TAAATAAAAAAAAAAAGTACATACATACAAACATAT [XGTACX_site4427] | 7.79 ± 0.47 |
| TAAATTTATATATAGGTGCGCAATTTGATAATAGTT [GTGCAC_site9783] | 9.82 ± 0.19 |
| ACGTGTATTTATTTAGTGCACTTTATATTTTTTCTT [GTGCAC_site9426] | 11.5 ± 0.28 |
| TAAATAGTTATAAAAGTGCAAAAAAAAAAAAAAAAA [GTGCAC_site9550] | 10.1 ± 0.53 |
| CATTTTGTTTTAAAGTGTACATTATGTAATATAAAA [XGTACX_site647] | 7.84 ± 0.43 |

| Sequence | gcPBM binding intensity (ln) |
| --- | --- |
| AATGAGAATTTTATTACACACTTTAATATATTTTCA [CACACA_site784] | 7.7 ± 0.53 |
| ATACACACTCAAAAAAGTACTTAACTACATGAATTG [XGTACX_site6366] | 7.79 ± 0.55 |
| TGAAAAAAAAAAAAAAAAAAAAGAAAAAAAAAAAAA [CACACA_negctrl_site709] | 7.82 ± 1.2 |
| TAAGAAATAAATAGTACACACATAGACACCCACCGA [CACACA_site1516] | 8.86 ± 0.15 |
| TTAAAAGAATATAATGCACACATTATTTTATTTTAT [CACACA_site3772] | 10.9 ± 0.73 |
| TCAAAATATCCAAAAGAATAAAGAAAAAAAAAAAGA [CACACA_negctrl_site1377] | 7.5 ± 0.41 |
| ATATAAATACGGTGTGCACACACATAATATATATAT [CACACA_site2271] | 9.52 ± 0.26 |
| AATTTTCCATAGATTGTGCACAAATTTTTATTTTGT | 10.9 ± 0.2 |
| AACAAACAAATAGTTTATTTTGATTTTTTTAAAAAT [CACACA_negctrl_site693] | 7.36 ± 0.65 |
| TATAATATATTCATGTGTACATATATTTCGAACATA [XGTACX_site1754] | 8.01 ± 0.2 |
| AACATACATAAACACACACACACACCCACAGAGACA [CACACA_site4430] | 8.32 ± 0.22 |
| TTTAAAATAAATTAATAGAACAAAAATAAAATGATT [GTGCAC_negctrl_site375] | 7.78 ± 0.67 |
| CTAGGTATGCTTTAAACATGCAAAAATACAAATTAC [TGCATGCA_site239] | 7.97 ± 0.76 |
| TAAAGGAAATAAAAAACATGCAAATATGAAATATAT [TGCATGCA_site745] | 7.61 ± 1.1 |
| ATGTTAATAACTTGTGGTACTGTTATAATTTAGTAA [XGTACX_site2114] | 7.71 ± 0.42 |
| CTTAAAATATATTTAGTGCATATACTAATATATTAT | 10.2 ± 0.45 |
| TATGAACTTTTGGGGGTGCCTTAAAATGTATATTCT | 11.2 ± 0.53 |
| TTTATTTTCATATGAACACACATATAAATATTATAA [CACACA_site7172] | 7.87 ± 0.41 |
| TATTGACATATATTAGTGCAATAATGAAATCAAGTA | 10.9 ± 0.43 |
| AAGAACCATATTTAAACACACATACCTATATAAATA [CACACA_site7553] | 7.68 ± 0.53 |
| ATTATTATAGATATAACACACATAATTACATACTTA [CACACA_site6837] | 7.97 ± 0.14 |
| AAAGAAATAAGGTGCACACATATACAGATATATATA [CACACA_site4399] | 10.3 ± 0.4 |
| ATATGTAGATGATATTATTACTTTTCAAAAATTCAA [CACACA_negctrl_site933] | 7.58 ± 0.39 |
| AATATCATTATATAAGTGCATTTTTTAAAAGATAAA [GTGCAC_site9479] | 9.04 ± 0.22 |

| Sequence | gcPBM binding intensity (ln) |
| --- | --- |
| TTTTTTTTTAATATTTGTACACAACATGAAACATTT [XGTACX_site473] | 8.16 ± 0.53 |
| AAAAAATTAACGAGTGCACACATATTTAGATAAAAT [CACACA_site8958] | 9.86 ± 0.18 |
| GTTCCAGGCATTCGTGCGCACAAATAGAAACAATTA [GTGCAC_site9824] | 11.15 ± 0.035 |
| AGTGTTTTTTATAAAGTGCAATATAAAAACAAAATG | 11.3 ± 0.75 |
| CAACCATTTGTAGGTAAACACACATTATTATTAATA [CACACA_site8842] | 7.47 ± 0.46 |
| ATAATTACATAGATTGGTACACATTTTTGATTGTAT [XGTACX_site3802] | 7.71 ± 0.44 |
| AATAATATATATTACACACGCATCGTTCATTTATTT [CACACA_site2391] | 7.87 ± 0.92 |
| ATTATTATATAGTGTGCATGCAATATTAATAAAACC [TGCATGCA_site245] | 8.79 ± 0.52 |
| TTTATATCATTACAAGTGCATATCATCATAAATTCT [GTGCAC_site9878] | 8.81 ± 0.3 |
| TATATATATATGTAATGTACATAAATTTTATACCTT [XGTACX_site6991] | 9.27 ± 0.53 |
| ACATAAATATAAACGTGTACATATATAAATATATAT [XGTACX_site7293] | 8.06 ± 0.26 |
| TATTTTGCAAAATGTGCATGTTGTGTATTATGTGAC [TGCATGCA_site59] | 8.97 ± 0.51 |
| AAAGCACCCAGGCACACACACAAAGGAAAAGAAAAA [CACACA_site232] | 7.95 ± 0.49 |
| ACATTGCACCCGTGCACACATAGAAAAATAATTCTT [CACACA_site409] | 11.1 |
| AAACAAAGGGAACATGTGCACTTACAAAAAAAAAGA | 9.78 ± 0.28 |
| ATATTTTATTTTAATACACACAAGTTATATAACCAC [CACACA_site6508] | 8.19 ± 0.48 |
| TATATACATATATGCACACAAAAAAATATATATTTT [CACACA_site1729] | 8.99 ± 0.11 |
| GAATAAATATTAAATGTGCACTTGAATAGATGTAAA | 10.1 ± 0.16 |
| TAGACAAAATATAATGCACACTATTATTTTTATTTA [CACACA_site5508] | 11 ± 0.73 |
| TAAATTAAAAAAAAAAACAAAAAAAAAGCAACAAAA [CACACA_negctrl_site1318] | 7.67 ± 0.57 |
| AAATCAAACTTTGGTGTGCACAAATATATACATATA [GTGCAC_site9986] | 10.545 ± 0.007 |
| TTTTTTTTCTTTTTTTGTACATAATAATATATAAAT [XGTACX_site6778] | 7.68 ± 0.35 |
| ATGTAGAAGTAATGCACACATATGTATTTATATATA [CACACA_site5391] | 10.9 ± 0.68 |
| TGAACTCAACAAAGGGTGCATAACAAAAATAGACGT | 11.4 ± 0.23 |

| Sequence | gcPBM binding intensity (ln) |
| --- | --- |
| TTAAATATATGTAATACGCACACTTAATATTTTGAG [CACACA_site4170] | 8.18 ± 0.35 |
| AATATAATATAATGCACACATAAAAAAAAAATCAAA [CACACA_site122] | 11.2 ± 1 |
| GATAGACACGTGCACACATGCAATACTTTATTCAGT [TGCATGCA_site778] | 10.1 ± 0.32 |
| AAAAATATAATATAATGTACACATAAACAAAAAAAA [XGTACX_site3658] | 7.92 ± 0.57 |
| CAACCTTTTTTGTTGGTGCATAATTTTTTTTTCTTT | 10.9 ± 0.52 |
| AGAAGAAAAGAAATATGTACATAAACGTCTGAACTA [XGTACX_site1699] | 7.8 ± 0.71 |
| ATATATTTTATATGTGTGCACTATATATATATATAT | 11.4 ± 0.3 |
| AAAAAATATTATATATGTACATAATATTTTTTTTTT [XGTACX_site5909] | 7.47 ± 0.39 |
| TAGAAACTATGTAATGCACACCAAAATAAAATTATT [CACACA_site8578] | 10.4 ± 0.33 |
| AAAATTTAATATAATGCACACATAAAAAAAAAAAAA [CACACA_site7923] | 11 ± 0.93 |
| TTTTTCTATAAAAAATGTACATATTTTATGAAGGAA [XGTACX_site821] | 7.96 ± 0.5 |
| ATTTCGTAATTTATATCACACACATATATATATAAT [CACACA_site9021] | 8.06 ± 0.53 |
| AAGTGCATATTATTCACACATAATAATTGTATACCT [CACACA_site5965] | 10.3 ± 0.47 |
| GAATAAATTAAAAACGCATGTATCATTACTACATAA [TGCATGCA_site111] | 7.36 ± 0.48 |
| ACATAATATACTATTGTGCACATATATATATATATA [GTGCAC_site9761] | 10.88 ± 0.085 |
| GTTGAAATAAAATTAGTGCATATATAAATATATATA | 10.2 ± 0.17 |
| TATATCATATAAAACCGTACATACATACTTAATTGT [XGTACX_site6822] | 7.8 ± 0.29 |
| TTTTATTGTTTTTTTTTTTTTTCTTTTTTTTTTTTT [CACACA_negctrl_site1094] | 7.91 ± 0.46 |
| TACATTTTACTTGTTACACACATATAAAATTAACCA [CACACA_site2922] | 7.82 ± 0.5 |
| AATAAAAATTTACTTTGTACACATATTAAATTCAAT [XGTACX_site1957] | 7.83 ± 0.15 |
| TAAAATAAAAATATAGTGCACAGATTTTGATATTTT [GTGCAC_site9696] | 11.2 ± 0.23 |
